Bioassay records from PubChem BioAssay.
Only some compounds are listed: those with a hit (about 3.4% of all), similar ones and a draw of the others.
HIF-2a inh: blocks HIF-2a reporter activity. actives 0.72% (n = 360,000). 786-0 RCC cells HIF-2a reporter, luciferase luminescence, overnight. AID 624352. inhibition, % at 18.8 µM;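 active means inhibition of the luminescence signal of 40% or more relative to plate controls, in a single-dose primary screen at 18.75 µM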
MITF TRPM1 inh: reduces MITF-dependent TRPM1 promoter luciferase signal; AID 488899; SK-MEL-5 TRPM1 promoter luciferase, 24 h; actives 0.83% (n = 330,000); inhibition, % at 12.5 µM;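 active means mean inhibition across replicates of 60% or more, whatever share of single replicates reaches that level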
TWEAK Fn14 block: inhibitors of TWEAK-Fn14 interaction signaling; inhibition, % at 10 µM; actives 2% (n = 360,000); AID 1159606; TWEAK-stimulated Fn14 reporter cells, luciferase luminescence, 8 h; in the data active means inhibition above about 50%
TROY signal inh: blocks TROY-dependent signaling in reporter cells | Q293 LMP1-TROYcd NF-kB luciferase reporter, 4 h | inhibition, % at 10 µM | actives 0.98% (n = 360,000);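 active means compounds whose plate-normalised and pattern-corrected inhibition of the luciferase reporter signal at the single screening dose is 50% or more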
LMP1 NFkB inh: Epstein-Barr LMP1 NF-kappaB reporter inhibition. LMP1-induced NF-kappaB luciferase reporter cells, luminescence. inhibition, % at 12.5 µM. actives 0.69% (n = 350,000); in the data active means inhibition above about 41%;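 further: 0% = neutral control wells and 100% = reference inhibitor control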
Shn3 3UTR inh: reduces Shn3 3'UTR luciferase signal in osteoblasts; AID 588674; inhibition, % at 12.5 µM; Clone20 osteoblast Shn3 3'UTR firefly luciferase, 24 h; actives 0.52% (n = 360,000);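 active means mean inhibition of at least 75% with every replicate also reaching 75%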;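 further: 0% = median of neutral control wells and 100% = pilot-screen positive control compound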
Starred values were filed as active, the others as inactive; ? = inconclusive; . = no result given.

SMILES	HIF-2a inh	MITF TRPM1 inh	TWEAK Fn14 block	TROY signal inh	LMP1 NFkB inh	Shn3 3UTR inh
Cc1ccc(C2C3=C(CC(C)(C)CC3=O)NC3=C2C(=O)CC(C)(C)C3)o1	11	9	84*	.	-6	0
CCOC1=C2[C@H](c3ccccc3)N(S(=O)(=O)c3ccc(C)cc3)C(C(C)(C)C)[C@H]2C(C#N)(C#N)C(C#N)(C#N)C1 (stereo partly specified)	49*	.	54*	17	.	87*
NS(=O)(=O)c1ccc(Oc2ccc(S(N)(=O)=O)cc2)cc1	11	9	1	-16	6	-16
N#C/C(=C/c1ccc(N2CCOCC2)o1)c1ccc(Br)cc1	-127	-61	14	17	-51	55
CNC(CC(=O)c1ccc([N+](=O)[O-])cc1)C(Cl)(Cl)Cl (stereo unspecified)	93*	90*	13	0	21	38
CCOCCOC(=O)Cn1cnc2scc(-c3ccc(C)cc3)c2c1=O	15	3	9	-10	-2	-54
CCc1noc(C)c1C(=O)OCC(=O)NCc1ccccc1OC	2	-3	2	3	-3	-10
O=C(N/N=C/c1c[nH]c2ccccc12)c1cc(-c2ccc(-c3ccccc3)cc2)n[nH]1	-55	0	67*	9	3	-28
Cc1ccsc1/C=N\NC(=O)c1n[nH]c2c1CCC2	36	7	81*	41	35	-5
COCCOC(=O)C1=C(C)NC2=C(C(=O)CC(C)(C)C2)C1c1cc2c(cc1Br)OCO2 (stereo unspecified)	6	-9	60*	6	5	10
Cc1cnc(NC(=O)c2ccc3ncsc3c2)s1	-192	-45	40	5	-29	-84
O=C1c2ccccc2C(=O)N1CCCn1c2ccc(Cl)cc2c2nc3ccccc3nc21	-6	-6	-4	-27	-33	9
CCOC(=O)c1cccc(Nc2nc(-c3cccnc3)nc3ccccc23)c1	-8	20	69*	37	12	25
O=C(Cn1c(NCCO)nc2ccccc21)Nc1ccc2c(c1)OCCCO2	1	-5	7	-9	5	4
Cc1ccc(S(=O)(=O)C2(C(=O)N3CCN(c4ccccc4F)CC3)CC2)cc1	4	-7	66*	6	1	-7
Cc1c([N+](=O)[O-])c2ccc(O)cc2n1-c1ccccc1	3	-1	56*	32	35	.
O=C(CCN1C(=O)S/C(=C\c2ccccc2)C1=O)N1CCCCC1	-117	-26	-15	-44	-11	-40
C[C@@H]1CCCCO[C@H](CN(C)Cc2ccccc2)[C@@H](C)CN([C@H](C)CO)C(=O)c2cc(NC(=O)c3ccccc3)ccc2O1	2	.	-10	-7	-1	90*
CCN(C(=S)Nc1cc(S(=O)(=O)N2CCOCC2)ccc1Cl)c1cccc2ccccc12	18	18	87*	15	3	-34
CCN(CC)c1ccc(/C=N/NC(=O)c2ccco2)c(O)c1	-298	0	-17	-19	69*	70
O=C(NCc1ccc(Cl)cc1)c1ccc(CNc2c(N3CCOCC3)c(=O)c2=O)cc1	14	-2	8	-3	1	-3
Cc1ccc(-n2nc3c(N4CCC(C(=O)NCCc5cccs5)CC4)nnc(C)c3c2C)cc1	8	89*	-4	2	-9	53
Cn1c(=O)c2c(ncn2CCOC(=O)C(C)(C)Oc2ccc(Cl)cc2)n(C)c1=O	2	.	11	10	0	7
O=C(CC(C(=O)c1ccccc1)c1ccccc1)c1ccccc1 (stereo unspecified)	-37	1	13	-11	-2	9
O=C1c2cccc3c([N+](=O)[O-])ccc(c23)C(=O)N1Cc1cccnc1	27	20	2	64*	3	49
SMILES	HIF-2a inh	MITF TRPM1 inh	TWEAK Fn14 block	TROY signal inh	LMP1 NFkB inh	Shn3 3UTR inh
Cc1cc(C)cc(NC(=O)c2ccc([N+](=O)[O-])o2)c1	19	65*	22	-13	-26	35
Cc1ccc(C(=O)CSc2cnc3ccccc3n2)cc1C	-8	-10	89*	76*	-6	-17
CCN1CCN(C(c2ccc(C(F)(F)F)cc2)c2ccc3cccnc3c2O)CC1 (stereo unspecified)	49*	66*	-12	21	14	64
COc1cccc(CNc2ncnc3ccc(-c4c(C)noc4C)cc23)c1	-24	20	79*	30	?	45
Cc1cccc(-c2nc(=S)c3c(n2Cc2ccco2)CCCC3)c1	-21	8	50*	11	-2	-31
COc1ccc(Cc2nnc(NC(=O)c3c(-c4ccccc4)noc3C)s2)cc1OC	14	11	1	-4	9	8
Cc1c(CCC(=O)NCCCC(=O)O)c(=O)oc2cc3oc4c(c3cc12)CCCC4	72*	31	46	9	14	25
O=C(Nc1cc(Cl)cc(Cl)c1)c1cccc(OC(F)F)c1	-239	-3	60*	39	3	21
O=C(NN(C(=O)c1ccccc1)c1cccs1)c1ccccc1	11	-2	-5	-6	0	-1
Cc1ccsc1/C=N/NC(=O)Cc1ccc(Cl)cc1	-37	-17	90*	-1	-4	4
CCc1ccn2cc(-c3ccc4c(c3)OCO4)nc2c1	60*	65*	-4	66*	72*	81
CC(Oc1ccccc1)C(=O)NNC(=O)c1ccccn1 (stereo unspecified)	13	3	-11	-14	10	16
Cc1cc(N2C(=O)C=CC2=O)c([N+](=O)[O-])cc1C	51*	32	-3	3	-7	89*
Cc1cc(NC(=O)c2ccc3c(c2)OCCO3)no1	18	15	77*	40	60*	15
COc1ccc2cc(C3=CC(=O)CCC3)ccc2c1	-229	-69	-3	-31	-30	-43
COc1ccccc1Cc1c(-c2cccc(Br)c2)nc2c(C)cc(Br)cn12	-173	.	37	1	.	-9
CN1CCN(C(CNC(=O)C(=O)Nc2ccc3c(c2)OCO3)c2ccc(F)cc2)CC1 (stereo unspecified)	-7	-14	6	-3	-2	12
COc1cc(/C=C/C(=O)O)ccc1O	20	.	-6	-2	-2	0
Cc1ccc(C(=O)Nc2ccc(N3CCN(C)CC3)cc2)cc1C	-43	-5	75*	57*	24	-14
CCOC(=O)C1CCCN(C(=O)Cn2sc3nc(C)cc(C)c3c2=O)C1 (stereo unspecified)	5	7	-1	-22	-1	97*
